Results on 18 molecules are retold here after PubChem BioAssay (NCATS).

A short description of experiment [1]: qHTS profiling for inhibitors of Plasmodium falciparum proliferation (AID 504749). Further: nearly all actives have a fitted effect of over 60% in size.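 On activity, negative = inhibition: 0% = DMSO vehicle and full inhibition = artemisinin control.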 To be noted: P. falciparum in erythrocytes, SYBR Green DNA, 72 h. In a few lines:
(§1)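 P. falciparum-infected erythrocytes (0.3% parasitemia, 2.5% hematocrit final) were exposed to compounds for 72 h at 37 C in 5% CO2, then lysed with SYBR Green buffer overnight at room temperature; parasite DNA fluorescence was normalized to artemisinin and DMSO controls.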
A general note: qHTS replaces the single test concentration by a dilution series.

Experiment [2] relates to 3D7. The experiment is described as above. Conditions: P. falciparum in erythrocytes, SYBR Green DNA, 72 h; series mostly up to 28.7 µM. In a few lines: as §1
Experiment [3] deals with 7G8. Described as above. Conditions: P. falciparum in erythrocytes, SYBR Green DNA, 72 h; series mostly up to 28.7 µM. In a few lines:
as §1

Experiment [4] deals with AA1029. The description is as above. Conditions: P. falciparum in erythrocytes, SYBR Green DNA, 72 h; series mostly up to 28.7 µM. In a few lines: as §1
The subject of experiment [5] is AS120. Described as above. To be noted: P. falciparum in erythrocytes, SYBR Green DNA, 72 h; series mostly up to 28.7 µM. In a few lines:
as §1

The test system of experiment [6] is ATS189. Described as above. To be noted: P. falciparum in erythrocytes, SYBR Green DNA, 72 h; series mostly up to 28.7 µM. In a few lines: as §1
Experiment [7] concerns ATS95. The description is as above. To be noted: P. falciparum in erythrocytes, SYBR Green DNA, 72 h; series mostly up to 28.7 µM. In a few lines: as §1
For experiment [8], the system named is C2A. The experiment is described as above. To be noted: P. falciparum in erythrocytes, SYBR Green DNA, 72 h; series mostly up to 28.7 µM. In a few lines: as §1
Experiment [9] deals with CP185. The experiment is described as above. Conditions: P. falciparum in erythrocytes, SYBR Green DNA, 72 h; series mostly up to 28.7 µM. In a few lines:
as §1

Experiment [10] has as its system CP191. The experiment is described as above. Conditions: P. falciparum in erythrocytes, SYBR Green DNA, 72 h; series mostly up to 28.7 µM. In a few lines: as §1
Where [11] appears, read: at 28.7 µM (top of the series), parasite line A.
Where [12] appears, read: at 28.7 µM (top of the series), parasite line B.
[13] abbreviates: at 12.8 µM (top of the series), parasite line A.
Setting [14] is: at 12.8 µM (top of the series), parasite line B.

SMILES strings stand for the structures. Inconclusive results are not listed. Unmarked numbers belong to inactive results. Calls of active or inactive are those of the source. The call rests on the fitted dose curve; in most records, active means well fitted inhibition curve with a large enough effect; inconclusive means small, poorly fitted or top-dose-only effect; inactive means flat fitted curve, though single readings scatter. Numbered stars: 1 amine (or outer) side, 2 acyl side, 3 side chain; on linkers, the order of the positions; unused ones are H or OH. Bridge positions count the residues as written; N and C are the ends. Square brackets hold non-standard residues; d marks the D form. Peptide text beside a SMILES is read from it. I, II: the chains in the order shown. Actinocin(9to1) = Cc1c2oc3c(C)ccc(C(=O)[*:1])c3nc-2c(C(=O)[*:2])c(N)c1=O; NMeV = CN[C@H](C(=O)O)C(C)C; Sar = CNCC(=O)O
Potency means the concentration at half of the fitted maximal effect.

Turning to `NC(=NCCCCCCN=C(N)/N=C(\N)Nc1ccc(Cl)cc1)/N=C(\N)Nc1ccc(Cl)cc1`, the Potency in [1] (parasite line A) was 3.16 µM (active); in experiment [1] (parasite line B), 3.98 µM (active); in experiment [2], 1.41 µM (active); in experiment [3] it was 0.251 µM (active); in [4], 1 µM (active); in [5] it was 1.26 µM (active). The Potency in experiment [6] was 1.78 µM (active); in [7] it was 2 µM (active); in experiment [8] it was 2.24 µM (active); in experiment [9] it was 1.78 µM (active); in experiment [10], 1.12 µM (active).

With `CN1C(CCl)Nc2cc(Cl)c(S(N)(=O)=O)cc2S1(=O)=O` (stereo not given), the activity, negative = inhibition in experiment [1] (setting [11]) is 6.24%; in experiment [1] (setting [12]), -11.6%. In addition, the Potency result in experiment [2], in experiment [3], in [4], in experiment [5], in experiment [6] and in experiment [7] was “inactive” in each case. The Potency result in [8], in experiment [9] and in [10] was “inactive” in each case.

Regarding `CN1CCC(=C2c3ccccc3Sc3ccccc32)CC1`, the Potency is 6.31 µM (active) in [1] (parasite line A); 10 µM (active) in [1] (parasite line B); 8.91 µM (active) in experiment [2]; 5.01 µM (active) in [3]; 5.62 µM (active) in experiment [4]; 12.6 µM (active) in experiment [5]. The Potency in [6] is 7.94 µM (active); in experiment [7] it was 11.2 µM (active); in experiment [8], 11.2 µM (active); in experiment [9] it was 8.91 µM (active).

On to `COc1cc(-c2ccc(=O)[nH]n2)ccc1OC(F)F`, for which the Potency in experiment [1] (parasite line A) was 11.2 µM (active); in [1] (parasite line B) it was 0.891 µM (active); in experiment [4], 0.178 µM (active); in experiment [5] it was 0.891 µM (active); in experiment [7], 0.251 µM (active). Also, the Potency result in experiment [2], in experiment [3], in [6] and in [8] was “inactive” each time.

As to `Cc1c2oc3c(C)ccc(C(=O)N[C@@H]4C(=O)N[C@H](C(C)C)C(=O)N5CCC[C@H]5C(=O)N(C)CC(=O)N(C)[C@@H](C(C)C)C(=O)O[C@@H]4C)c3nc-2c(C(=O)N[C@@H]2C(=O)N[C@H](C(C)C)C(=O)N3CCC[C@H]3C(=O)N(C)CC(=O)N(C)[C@@H](C(C)C)C(=O)O[C@@H]2C)c(N)c1=O` (I: T[dV]P[Sar][NMeV] / II: T[dV]P[Sar][NMeV]; ester I:1-I:C, II:1-II:C; linker I:N-II:N via Actinocin(9to1)), the Potency is 0.0035 µM (active) in experiment [1] (parasite line A); 0.0063 µM (active) in experiment [1] (parasite line B); 0.0056 µM (active) in experiment [2]; 0.0013 µM (active) in experiment [3]; 0.0045 µM (active) in experiment [4]; 0.0045 µM (active) in experiment [5]. Further, the Potency is 0.0032 µM (active) in experiment [6]; 0.004 µM (active) in experiment [7]; 0.0056 µM (active) in experiment [8]; 0.0045 µM (active) in experiment [9]; 0.0045 µM (active) in [10].

`C[N+]1(CCCCC[N+]2(C)CCCC2)CCCC1`: the activity, negative = inhibition in experiment [1] (setting [11]) is 2.83%; in experiment [1] (setting [12]) it was 3.44%. In addition, the Potency entry in experiment [2], in experiment [3], in experiment [4], in experiment [5], in experiment [6] and in [7] was “inactive” in each case. Also, the Potency entry in experiment [8], in [9] and in [10] was “inactive” in each case.

Take `CC(C)COC(=O)OCN1C(=O)CN(CCN2CC(=O)N(COC(=O)OCC(C)C)C(=O)C2)CC1=O`: the activity, negative = inhibition is 4.43% in experiment [1] (setting [11]) and 8.61% in experiment [1] (setting [12]). The Potency entry in experiment [2], in experiment [3], in [4], in [5], in [6] and in experiment [7] was “inactive” each time. Further, the Potency entry in experiment [8], in [9] and in [10] was “inactive” each time.

Regarding `CCn1cc(C(=O)O)c(=O)c2cnc(N3CCCC3)nc21`, the activity, negative = inhibition in [1] (setting [13]) was -13.8%; in experiment [1] (setting [14]) it was 2.72%. Moreover, the Potency result in experiment [2], in experiment [3], in experiment [4], in experiment [5], in experiment [6] and in experiment [7] was “inactive” throughout. For the same molecule, the Potency entry in experiment [8], in experiment [9] and in experiment [10] was “inactive” throughout.

Regarding `CC(Cc1cccc(C(F)(F)F)c1)NCCOC(=O)c1ccccc1` (stereo not given), the activity, negative = inhibition in [1] (setting [11]) is 15.8%; in [1] (setting [12]), 6.99%. Moreover, the Potency entry in experiment [2], in experiment [4], in experiment [5], in experiment [6], in [7] and in experiment [8] was “inactive” throughout. The Potency result in [9] and in experiment [10] was “inactive” each time. For the same molecule, the Potency in [3] is 8.91 µM (active).

As for `O=C1CCC(c2ccc(-n3ccnc3)cc2)=NN1`, the activity, negative = inhibition was 16% in experiment [1] (setting [11]) and 14.3% in experiment [1] (setting [12]). Further, the Potency entry in experiment [2], in experiment [3], in [4], in experiment [5], in experiment [6] and in [7] was “inactive” each time. For the same molecule, the Potency entry in experiment [8], in experiment [9] and in experiment [10] was “inactive” throughout.

As to `CCCCOc1ccc(OCCCN2CCOCC2)cc1`, the activity, negative = inhibition is 9.41% in experiment [1] (setting [13]) and 8.45% in experiment [1] (setting [14]). The Potency entry in experiment [2], in [3], in experiment [4], in [5], in [6] and in experiment [7] was “inactive” throughout. The Potency result in [8], in [9] and in experiment [10] was “inactive” in each case.

Take `N[C@@H](Cc1cnc[nH]1)C(=O)O`: the activity, negative = inhibition is 3.46% in [1] (setting [11]) and 9.36% in experiment [1] (setting [12]). Besides, the Potency result in [2], in experiment [3], in experiment [4], in [5], in [6] and in experiment [7] was “inactive” each time. The Potency result in experiment [8], in experiment [9] and in experiment [10] was “inactive” each time.

On to `COc1cc(C(=S)N2CCOCC2)cc(OC)c1OC`, for which the activity, negative = inhibition in experiment [1] (setting [11]) is 7.95%; in experiment [1] (setting [12]), 9.84%. The Potency entry in experiment [2], in experiment [3], in experiment [4], in experiment [5], in experiment [6] and in [7] was “inactive” in each case. Also, the Potency entry in experiment [8], in [9] and in experiment [10] was “inactive” each time.

For `NC(=O)C(=O)N/N=C/c1ccc([N+](=O)[O-])o1`, the figures for the activity, negative = inhibition in experiment [1] (setting [11]) and in [1] (setting [12]) were -26.1% and -11.4%, respectively. Also, the Potency entry in [2], in experiment [3], in experiment [4], in [5], in experiment [6] and in [7] was “inactive” each time. The Potency result in experiment [8], in [9] and in [10] was “inactive” each time.

As to `Cc1ccnc(NS(=O)(=O)c2ccc(N)cc2)n1`, the results for the activity, negative = inhibition in [1] (setting [13]) and in [1] (setting [14]) were 9.46% and -14.9%, respectively. For the same molecule, the Potency entry in experiment [2], in experiment [3], in [4], in experiment [5], in experiment [6] and in [7] was “inactive” throughout. In addition, the Potency result in [8], in experiment [9] and in [10] was “inactive” in each case.

As for `O=C(CCN1CCC(c2ccccc2)C1)c1ccc2c(c1)OCCO2` (stereo not given), the activity, negative = inhibition in [1] (setting [11]) was 10.2%; in experiment [1] (setting [12]), 1.82%. Moreover, the Potency result in experiment [2], in experiment [3], in experiment [4], in experiment [5], in experiment [6] and in experiment [7] was “inactive” throughout. The Potency entry in [8], in experiment [9] and in [10] was “inactive” each time.

For `Cc1c(N(C)CS(=O)(=O)O)c(=O)n(-c2ccccc2)n1C`, the activity, negative = inhibition in [1] (setting [13]) was 17.9%; in experiment [1] (setting [14]), 23.3%. For the same molecule, the Potency entry in experiment [2], in experiment [3], in [4], in experiment [5], in experiment [6] and in [7] was “inactive” each time. For the same molecule, the Potency result in experiment [8], in [9] and in experiment [10] was “inactive” each time.

For the molecule `CC(=O)OCC(=O)NCCCOc1cccc(CN2CCCCC2)c1`, the activity, negative = inhibition in experiment [1] (setting [11]) was 16.5%; in [1] (setting [12]), 8.13%. For the same molecule, the Potency result in experiment [2], in experiment [3], in [4], in experiment [5], in experiment [6] and in [7] was “inactive” throughout. In addition, the Potency entry in [8], in [9] and in experiment [10] was “inactive” in each case.
